“And” between values parts separate entries of the source, which are not always exact repeats. Equal values may be shown once. Results filed as inconclusive are left out. A call without a number means that no potency is given here. The source made the active and inactive calls. Calls come from the whole dose curve.
experiment: qHTS assay to identify small molecule agonists of H2AX - cell viability counter screen (AID 1224847); conditions: CHO-K1 viability, CellTiter-Glo luminescence, 3 h; series mostly up to 70.9 µM; note: nearly all actives have a fitted effect of over 30% in size
Description: National Center for Advancing Translational Sciences [NCATS]
NIH Chemical Genomics Center [NCGC]
U.S. Environmental Protection Agency [EPA]
National Institutes of Environmental Health Sciences [NIEHS]
National Toxicology Program [NTP]
U.S. Food and Drug Administration [FDA]
HTRF phospho-H2AX (Ser139) assay (Cisbio Bioassays, US) enables the quantitative detection of the histone variant H2AX when phosphorylated on serine 139. When double-stranded DNA breaks, either by ionizing radiation or endogenous physiological processes, H2AX becomes phosphorylated at Ser139. This phospho-Ser139 serves as a sensitive biomarker for the detection of such breaks, localizing the site of DNA repair. So, HTRF phospho-H2AX Ser139 is a pertinent assay to study genome stability, the cell cycle, DNA repair, and it serves as a biomarker for cancer, and to understand aging. Wild type CHO-K1 cells were used to identify the inducers of Phospho-H2AX Ser 139 from the Tox21 compound collections. Also cytotoxicity of the Tox21 10K compound library against the CHO-K1 cell line was tested by measuring the cell viability using CellTiter-Glo assay (Promega, Madison, WI).
Tox21 Assay Protocol Summary:
The CHO-K1 cells suspended in culture medium containing 10% FBS were dispensed at 1000 cells/ 3 ul/well in 1536-well white wall/solid bottom plates (Greiner Bio-One North America, NC) using a Multidrop Combi (Thermo Fisher Scientific Inc., Waltham, MA). After the assay plates were incubated at 37C overnight, 23 nl of compounds at 15 concentrations (from 5-48 columns) or positive control (from 1 to 4 columns) were transferred to the assay plates using a Pintool station (Wako, San Diego, CA) into each well resulting in a final DMSO concentration of 0.76%. After 3hr incubation at 37C, 3 uL/well CellTiter-Glo luminescent cell viability reagent (Promega Corporation, Madison, WI) was added using a Flying Reagent Dispenser (FRD) (Aurora Discovery, CA). After incubation at room temperature for 30 min, the luminescence intensity was read using a ViewLux plate reader (PerkinElmer, Waltham, MA).
Potency is the fitted concentration of half-maximal effect.

Structure (SMILES) | Potency
O=C(OCC(COC(=O)c1ccccc1)(COC(=O)c1ccccc1)COC(=O)c1ccccc1)c1ccccc1 | inactive
COc1ccc(CN2CCN(C(c3ccc(F)cc3)c3ccc(F)cc3)CC2)c(OC)c1OC | 49.2 µM (active)
CN(C/C=C/C#CC(C)(C)C)Cc1cccc2ccccc12 | 55.2 µM (active)
Cc1onc(-c2ccccc2Cl)c1C(=O)N[C@@H]1C(=O)N2[C@@H]1SC(C)(C)[C@@H]2C(=O)O | inactive
NC(=O)CC[C@@H]1NC(=O)[C@H](Cc2ccccc2)NC(=O)[C@H](Cc2ccc(O)cc2)NC(=O)CCSSC[C@@H](C(=O)N2CCC[C@H]2C(=O)N[C@@H](CCCN=C(N)N)C(=O)NCC(N)=O)NC(=O)[C@H](CC(N)=O)NC1=O | inactive
C[C@H](CCC(=O)O)[C@H]1CC[C@H]2[C@@H]3CC[C@@H]4C[C@H](O)CC[C@]4(C)[C@H]3CC[C@]12C | 100 µM (active) and 80 µM (active)
Cc1cc(O)c(C(C)(C)C)cc1C(C)(C)C | 50.5 µM (active)
CCOC(=O)O[C@H](C)OC(=O)c1ccc2c(c1)cc(C(=O)NC1CCN(C(C)C)CC1)n2Cc1cc(-c2ccc(Cl)s2)on1 | 37.5 µM (active)
OC1(c2ccc(Cl)c(C(F)(F)F)c2)CCN(CCCC(c2ccc(F)cc2)c2ccc(F)cc2)CC1 | 55.2 µM (active)
CCOC(=O)O[C@]1(C(=O)OCCl)CC[C@H]2[C@@H]3CCC4=CC(=O)C=C[C@]4(C)[C@H]3[C@@H](O)C[C@@]21C | inactive
CN(C)[C@@H]1C(=O)C(C(N)=O)=C(O)[C@@]2(O)C(=O)C3=C(O)c4c(O)cccc4C[C@H]3C[C@@H]12 | inactive
COC(=O)c1cc(Cl)ccc1OC | inactive
O=c1[nH]sc2cc(Cl)ccc12 | inactive
O=[N+]([O-])c1ccccc1Nc1ccccc1 | inactive
Cc1cccc2c1cc1ccc3cccc4ccc2c1c34 | inactive
COc1cc(-c2ccc(N=C=O)c(OC)c2)ccc1N=C=O | inactive
C[C@@H](NCCCc1cccc(C(F)(F)F)c1)c1cccc2ccccc12 | 49.2 µM (active)
O=C1C=CC(=O)N1 | 82.2 µM (active)
C=C(C)C(=O)OCC(O)COc1ccc(C(C)(C)c2ccc(OCC(O)COC(=O)C(=C)C)cc2)cc1 (stereo not given) | 35.7 µM (active)
Oc1ccc2c(c1)-c1ccccc1C2 | inactive

Structure (SMILES) | Potency
CCC(N)(CO)CO | inactive
Oc1ccc(C2(c3ccc(O)cc3)CC3CC2C2CCCC32)cc1 (stereo not given) | 86.2 µM (active)
COc1c(C)c2c(c(O)c1C/C=C(\C)CCC(=O)O)C(=O)OC2 | inactive
CCCCCCCC/C=C\CCCCCCCCOCCO | 65.6 µM (active)
CCCC/C=C/CCCCO | inactive
CCCCCCCCCCCCCCCC(=O)OC[C@H](O)[C@H]1OC(=O)C(O)=C1O | inactive
CC(C)(C)NC(=O)[C@@H]1C[C@@H]2CCCC[C@@H]2CN1C[C@@H](O)[C@H](Cc1ccccc1)NC(=O)[C@H](CC(N)=O)NC(=O)c1ccc2ccccc2n1 | 51.2 µM (active)
O=C(N/N=C/c1ccccc1O)c1ccncc1 | inactive
S=c1[nH]c2ccccc2s1 | inactive
Cc1onc(-c2c(Cl)cccc2Cl)c1C(=O)N[C@@H]1C(=O)N2[C@@H]1SC(C)(C)[C@@H]2C(=O)O | inactive
Cc1oc(-c2ccccc2)nc1CCC(=O)c1ccc(CC2SC(=O)NC2=O)cc1 (stereo not given) | inactive
NNc1nc(-c2ccc([N+](=O)[O-])cc2)cs1 | 22.5 µM (active)
CCCCCCCCCCCCCCCCCC[N+](C)(C)Cc1ccccc1 | 45.4 µM (active)
Oc1ccc2cc(SSc3ccc4cc(O)ccc4c3)ccc2c1 | 89.9 µM (active)
C[n+]1cc2c3c(ccc2c2ccc4cc5c(cc4c21)OCO5)OCO3 | 0.852 µM (active)
CC1=C(/C=C/C(C)=C/C=C/C(C)=C/C=O)C(C)(C)CCC1 | 39.9 µM (active)
Oc1cc2ccccc2c2ccccc12 | 28.4 µM (active)
CCCC(C)c1ccccc1O (stereo not given) | 80 µM (active)
O=C(O)c1c(Cl)cccc1Cl | inactive
CC(C)c1ccc2c(c1)CC[C@H]1[C@](C)(CN)CCC[C@]21C | 89.8 µM (active)
